In all, about 300,000 compounds went through this assay and about 2,500 (0.83%) were called active.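 Rule for the calls: active = inhibition above the mean of all tested compounds plus 3 SD, set per screening campaign (cut at about 24% in these data); inactive = the rest.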 The full list was thinned out, with actives kept by preference.
Each compound was assayed on tRNA 2'-phosphotransferase TPT1 (Candida albicans SC5314) (assay: Candida albicans TPT1 enzyme inhibitors, primary screen, biochemical, fluorescence polarization (AID 1962;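 note: plate controls were DMSO alone for no effect and ferristatin control at 100 nM for full effect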)). Settings: recombinant caTPT1, FP RNA substrate dephosphorylation; at 5 µM; active compounds read high.
`COc1ccc(N2CC(C)Cn3c2nc2c3c(=O)n(Cc3ccccc3F)c(=O)n2C)c(OC)c1` (stereo not given) was tested, and the inhibition was 1.36% (inactive). For `CC(C)CCN1NC2(CCC(C)CC2)NC1=S` (stereo not given), the inhibition was 2.43% (inactive). In the case of `O=C(c1cccc(Br)c1)N1CCN(C2=NS(=O)(=O)c3ccccc32)CC1`, the inhibition is reported as 0.45% (inactive). With `O=C(O)c1ccc(N/N=C/c2ccc3ncccc3c2)cc1` the inhibition was -4.36% (inactive). In the case of `O=C(CN1C(=O)NC2(CCCCC2)C1=O)NCCc1c[nH]c2ccccc12`, the inhibition is reported as -3.99% (inactive). With `O=C(C[n+]1cc(Br)cc2ccccc21)c1ccc(F)cc1` the inhibition was 25.1% (active). With `CCOC(=O)c1c(NC(=O)NC(C)(C)C)sc2c1CCN(C)C2` the inhibition was 2.5% (inactive). For `COC(=O)c1c(C)oc(C)c1S(=O)(=O)Nc1ccc(C(C)C)cc1`, the inhibition was -2.31% (inactive). In the case of `CN=C(c1ccccc1)c1c(C)cccc1C`, the inhibition is reported as -0.46% (inactive). In the case of `Cc1cc(O)c(C(=O)/C=C/c2c(F)c(F)c(F)c(F)c2F)c(=O)o1`, the inhibition is reported as 44.1% (active). For `O=[N+]([O-])c1ccc(N=Cc2c(O)ccc3ccccc23)cc1`, the inhibition was 3.33% (inactive). For `Cc1ccc([C@@H]2CC=C(C(=O)O)[C@H](c3cccc(Cl)c3)N2S(=O)(=O)c2ccc(C)cc2)cc1`, the inhibition was -3.07% (inactive). In the case of `Cc1cccc(C2=N/C(=C/c3cccs3)C(=O)O2)c1`, the inhibition is reported as -1.73% (inactive). For `Cn1cccc1/C=C1\SC(=O)N(CC(=O)Nc2ccc(F)cc2)C1=O`, the inhibition was 1.77% (inactive). In the case of `Cc1cccn2c(=O)c(/C=C(\C#N)C(N)=O)c(N3CCCCCC3)nc12`, the inhibition is reported as -0.44% (inactive). For `CC(C)(C)NC(=O)COC(=O)c1cc(Cl)ccc1[N+](=O)[O-]`, the inhibition was -0.54% (inactive). In the case of `Cc1cc(C)c(S(=O)(=O)N2C=CC(C(F)(F)F)=NCC2)c(C)c1`, the inhibition is reported as -0.62% (inactive). With `CCC1C/C(=C/c2cccs2)C(=O)/C(=C/c2cccs2)C1` (stereo not given) the inhibition was 14.5% (inactive). In the case of `Cc1c(CC(=O)NCCCCCC(=O)O)c(=O)oc2cc3occ(-c4ccccc4)c3cc12`, the inhibition is reported as -0.72% (inactive). In the case of `CNC(=S)NNC(=O)c1oc2nc(-c3ccccc3)cc(-c3ccco3)c2c1N`, the inhibition is reported as 5.89% (inactive). With `C#CCOc1ccc(/C=C2/C(=O)NN(c3ccccc3)C2=O)cc1OC` the inhibition was 0.28% (inactive). For `CN(C)c1ccnc2sc(C(=O)c3ccccc3)c(N)c12`, the inhibition was 2.61% (inactive). With `OCC[C@H]1C[C@H](O)[C@@H](O)[C@]2(Cc3ccccc3CO2)O1` the inhibition was 1.4% (inactive). In the case of `COC(=O)C1=C(N)Oc2c(oc(CO)cc2=O)C1c1c(F)cccc1Cl` (stereo not given), the inhibition is reported as -1.2% (inactive). For `O=C(C1CCCO1)N1CCN(C(=S)NC2CC2)CC1` (stereo not given), the inhibition was -3.35% (inactive). In the case of `O=S(=O)(O)Oc1c[nH]c2ccccc12`, the inhibition is reported as 25.4% (active). For `O=C(NCCCCCCNC(=O)NCc1ccco1)NCc1ccco1`, the inhibition was -3.7% (inactive). For `CCOC(=O)c1sc(/N=C/C2=C(O)CC(C)(C)CC2=O)c(C(=O)OCC)c1C`, the inhibition was -1.8% (inactive). In the case of `CCOc1ccc(-n2c(O)c(/C=N/Nc3nc(C)cc(C)n3)c3ccccc3c2=O)cc1`, the inhibition is reported as -0.65% (inactive). With `COc1cc(/C=N/Nc2nc3ccccc3s2)ccc1O` the inhibition was -1.42% (inactive). In the case of `CCOC(=O)/C(C#N)=C/c1ccc(N2CCCCC2)cc1`, the inhibition is reported as 116% (active). For `COc1cccc(OC)c1C(=O)Nc1sc2c(c1C(N)=O)CCCC2`, the inhibition was -0.1% (inactive). For `COc1ccc(CCNC(=S)N2CCN(S(=O)(=O)c3ccc(F)cc3)CC2)cc1`, the inhibition was -2.45% (inactive). `Cc1cc(/C=N/NC(=O)c2cccnc2)c(C)n1CC(C)C` was tested, and the inhibition was -3.6% (inactive). With `COc1ccccc1CC(=O)NCCc1c[nH]c2ccccc12` the inhibition was -1.76% (inactive). For `O=C(CNC(=O)C1COc2ccccc2O1)N/N=C/c1cc(Br)c(O)c(Br)c1` (stereo not given), the inhibition was 2.18% (inactive). With `CC1CCN(C(=O)c2ccc3c(c2)NC(=O)CN3)CC1` the inhibition was 147% (active). In the case of `Cc1ccc(CC2S/C(=C(/C#N)C(=O)N3CCOCC3)N(c3ccccc3)C2=O)cc1` (stereo not given), the inhibition is reported as 27.6% (active). With `Cc1cc(/C=C2\SC(=O)N(C)C2=O)c(C)n1-c1cccc(C(=O)O)c1` the inhibition was -0.06% (inactive). `CN=c1scc(-c2cc(OC)ccc2OC)n1/N=C/c1c(C)[nH]c2ccccc12` was tested, and the inhibition was 62.6% (active). `Cc1ccc(Nc2ccc(C(N)=O)cc2[N+](=O)[O-])cc1` was tested, and the inhibition was -0.98% (inactive). In the case of `Cc1ccc(N=C2NC(=O)/C(=C/C=C/c3ccco3)S2)cc1C`, the inhibition is reported as 25.4% (active). `Cc1cc(/C=N/Nc2ccc([N+](=O)[O-])cn2)c(C)n1-c1cccc(C(=O)O)c1` was tested, and the inhibition was 43% (active). With `COc1ccc(N2CCN(C(=O)/C(C#N)=C/c3ccccc3)CC2)cc1` the inhibition was 19.5% (inactive). `Cc1nc2sc(C(=O)c3ccccc3)c(N)c2c2c1CCCC2` was tested, and the inhibition was -0.9% (inactive). In the case of `CC[N+](C)(CC)CCC[n+]1c(-c2ccccc2)c2cc(N)ccc2c2ccc(N)cc21`, the inhibition is reported as -27.7% (inactive). For `COc1ccc(S(=O)(=O)NCC2CCCN(C(=O)c3occc3C)C2)cc1` (stereo not given), the inhibition was -4.48% (inactive). In the case of `CN(C)c1ccc(/C=N\S(=O)(=O)c2ccccc2)cc1`, the inhibition is reported as 0.48% (inactive). For `O=C1NCCn2nc3ccccc3c21`, the inhibition was -3.31% (inactive). `CCCCN(CCCC)CCNC(=O)CN1C(=O)COc2ccc(S(=O)(=O)N3CCOCC3)cc21` was tested, and the inhibition was -4.55% (inactive). For `O=C(CSc1nc2ccc([N+](=O)[O-])cc2[nH]1)c1ccc(Cl)cc1`, the inhibition was -2.05% (inactive). In the case of `CC(NC(=O)CC1SC(N)=NC1=O)c1ccccc1` (stereo not given), the inhibition is reported as 2.18% (inactive). With `CCOC(=O)c1c(NC(=S)NC)sc2c1CCCC2` the inhibition was -1.5% (inactive). `O=C(Nc1ccc2c(c1)CCC2)c1ccc(Br)s1` was tested, and the inhibition was -6.11% (inactive). With `O=C(Cc1c[nH]c2ccccc12)OCCOC(=O)Cc1c[nH]c2ccccc12` the inhibition was 0.4% (inactive). With `O=C(CN1C(=O)NC(Cc2ccccc2)(Cc2ccccc2)C1=O)NCC1CCCCC1` the inhibition was 0.35% (inactive). In the case of `Cc1cccn2c(=O)c(/C=C3\SC(=S)N(CC(C)C)C3=O)c(NCCCOC(C)C)nc12`, the inhibition is reported as 63.5% (active). With `CCN(CC)c1ccc(/C=N/Nc2nc(C)cc(C)n2)c(O)c1` the inhibition was 25.2% (active). With `O=C(Cc1nc2ccccc2[nH]c1=O)c1ccc(Cl)cc1` the inhibition was 52.4% (active). In the case of `OCC[C@H]1C[C@H](O)[C@@H](O)[C@]2(CCc3ccccc3O2)O1`, the inhibition is reported as -0.81% (inactive). For `COCCNC(=O)/C(C#N)=C/c1nc(N(C)C)n(-c2ccc(F)cc2)c1Cl`, the inhibition was 1.88% (inactive). For `Cc1nc2ccccc2nc(=O)c1NNc1ccc([N+](=O)[O-])cc1`, the inhibition was 33% (active). `CC(=O)N1CCN(C(=O)c2cc(-c3ccc(C)o3)nc3ccccc23)CC1` was tested, and the inhibition was -4.79% (inactive). With `O=c1[nH]nc(SCCS(=O)(=O)c2ccc(F)cc2)n1-c1ccccc1C(F)(F)F` the inhibition was -4.89% (inactive). `CCOC(=O)NC(=O)/C(C#N)=C\c1ccccc1` was tested, and the inhibition was -1.78% (inactive). For `CC(=O)N1N=C(c2ccncc2)OC1(Cc1ccccc1)Cc1ccccc1`, the inhibition was -0.93% (inactive). `O=C(Nn1c(-c2ccccc2)nc2ccccc2c1=O)c1ccc([N+](=O)[O-])cc1` was tested, and the inhibition was -2.22% (inactive). `COCC(=O)Nc1c(I)c(C(=O)NCC(O)CO)c(I)c(C(=O)N(C)CC(O)CO)c1I` (stereo not given) was tested, and the inhibition was 1.86% (inactive). For `CN1C(=O)/C(=C/C=C2\SCCN2C)OC1=S`, the inhibition was 124% (active). `O=C(N/N=C/c1ccccn1)c1cccnc1` was tested, and the inhibition was -1.95% (inactive). For `CCCCN(CC)C(=O)C1CCCN(S(=O)(=O)c2cccc3nsnc23)C1` (stereo not given), the inhibition was -2.13% (inactive). `CCc1cccc(C)c1N(C(=O)Cn1c(CO)nc2ccccc21)C(C)COC` (stereo not given) was tested, and the inhibition was -1.41% (inactive). With `COc1ccc(Cn2c(C)c(C)c(C#N)c2NC(=O)Nc2ccc(F)cc2)cc1` the inhibition was 0.17% (inactive). For `CCCOc1ccc(Cn2c(O)cc(=O)[nH]c2=O)cc1`, the inhibition was 48.6% (active). In the case of `Cc1ccc(CSCC2Nc3ccc(C(=O)N4CCN(c5ccc(F)cc5)CC4)cc3NC2=O)cc1` (stereo not given), the inhibition is reported as 133% (active). With `CCCc1nc2c(C)cc(-c3nc4ccccc4n3C)cc2n1Cc1ccc(-c2ccccc2C(=O)O)cc1` the inhibition was 1.15% (inactive). In the case of `COc1ccc2cc(C(=O)C3CCCN(C(=O)c4sc(C)nc4C)C3)ccc2c1` (stereo not given), the inhibition is reported as -0.57% (inactive). For `Cc1cc(/C=C2/SC(=O)N(CC(=O)N3CCCC3)C2=O)c(C)n1C`, the inhibition was -4.95% (inactive). With `Cn1c(-c2ccc(C(F)(F)F)cc2)cc2onc(-c3ccccc3)c2c1=O` the inhibition was 1.56% (inactive). For `CC(=O)N1c2ccccc2N(Cc2ccc([N+](=O)[O-])cc2)C(=O)C1(C)C`, the inhibition was 9.11% (inactive). With `COc1ccc(CCNS(=O)(=O)c2cccc3cccnc23)cc1OC` the inhibition was 1.77% (inactive). In the case of `CSc1nc(N(C)NC(=O)c2cccc(C)c2)c2ccccc2n1`, the inhibition is reported as -0.9% (inactive). For `Cc1c(Cl)c([N+](=O)[O-])nn1Cc1ccc(C(=O)N/N=C\c2cc(Cl)ccc2O)o1`, the inhibition was 1.45% (inactive). `CCCCCCSc1ccc([C@@H]2[C@@H]3C(=O)N(CC)C(=O)[C@@H]3[C@]3(C(=O)OC)CCCCN23)cc1OC` was tested, and the inhibition was 1.68% (inactive). In the case of `CCc1nn(CCCC(=O)NC(C)c2ccccc2)c(=O)c2cc3occc3n12` (stereo not given), the inhibition is reported as -2.3% (inactive). With `O=C1c2ccccc2NC(c2ccc(-c3cccc(Cl)c3)o2)N1O` (stereo not given) the inhibition was 2.03% (inactive). In the case of `CCC(=C/c1sc2ccc3ccccc3c2[n+]1C)/C=C1\Sc2ccc3ccccc3c2N1C`, the inhibition is reported as 92% (active). In the case of `Cc1ccc(CNC(=O)c2cc(-c3ccccc3C)n(CC3CC(c4cccc([N+](=O)[O-])c4)=NO3)n2)cc1` (stereo not given), the inhibition is reported as -1.39% (inactive). With `CS(=O)(=O)C1=NN2C(=N)/C(=C\c3ccc(OCCOc4ccccc4)cc3)C(=O)N=C2S1` the inhibition was 2.39% (inactive). For `Cc1cc(N=CC2=C(O)CCCC2=O)no1`, the inhibition was -5.36% (inactive).

— PubChem BioAssay AID1962 (The Scripps Research Institute Molecular Screening Center, 2009)
